Several values for one entry are separate records, joined by “and”; a condition that tells them apart may be missing. Identical values can stand only once. Out of some 5,500 compounds screened, about 2,000 (36%) were called active. Another 18% or so got no clear call; they are omitted. No stated cut-off is given here; in the data, active means normalized growth mostly below about 0.91 (no sharp cut-off); inconclusive means no clear call, values can overlap the other calls; inactive means mostly above about 0.92. Some of the results follow.
Assay: chemical genetic growth profiling, strain panel (AID 1159580);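 further: tested at 20 µM; growth read once vehicle control cultures reached saturation at 30 °C; 1 = growth at the plate median or of vehicle wells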
Conditions: S. cerevisiae deletion strains, growth OD

Measured: normalized growth

C/C=C(/C(=C/C)c1ccc(O)cc1)c1ccc(O)cc1
0.691 (active) and 0.969 (inactive): locus YHR030C, strain SLT2, stronger effect = lower value
active: locus YAL026C, strain drs2, stronger effect = lower value 0.9 | locus YCL029C, strain bik1, stronger effect = lower value 0.823 | locus YDL074C, strain BRE1, stronger effect = lower value 0.492 | locus YDL101C, strain DUN1, stronger effect = lower value 0.869 | locus YDL185W, strain tfp1, stronger effect = lower value 0.844 | locus YDL192W, strain arf1, stronger effect = lower value 0.567 | locus YDR101C, strain arx1, stronger effect = lower value 0.846 | locus YDR137W, strain rgp1, stronger effect = lower value 0.757 | locus YDR162C, strain NBP2, stronger effect = lower value 0.561 | locus YDR318W, strain mcm21, stronger effect = lower value 0.789 | locus YDR388W, stronger effect = lower value 0.589 | locus YDR502C, strain sam2, stronger effect = lower value 0.821 | locus YEL061C, strain CIN8, stronger effect = lower value 0.899 | locus YER155C, strain BEM2, stronger effect = lower value 0.624 | locus YGL078C, strain dbp3, stronger effect = lower value 0.87 | locus YGL086W, strain mad1, stronger effect = lower value 0.832 | locus YGL248W, strain PDE1, stronger effect = lower value 0.81 | locus YGR135W, strain pre9, stronger effect = lower value 0.836 | locus YGR229C, strain SMI1, stronger effect = lower value 0.504 | locus YGR252W, strain gcn5, stronger effect = lower value 0.682 | locus YHR079C, strain IRE1 (second series), stronger effect = lower value 0.802 | locus YHR129C, strain ARP1, stronger effect = lower value 0.841 | locus YHR200W, strain rpn10, stronger effect = lower value 0.845 | locus YIL125W, strain kgd1, stronger effect = lower value 0.858 | locus YJL187C, strain SWE1 (second series), stronger effect = lower value 0.814
inactive: locus YAL021C, strain ccr4, stronger effect = lower value 1.02 | locus YAL030W, strain snc1, stronger effect = lower value 0.978 | locus YBL061C, strain skt5, stronger effect = lower value 0.974 | locus YBR009C, strain hhf1, stronger effect = lower value 0.929 | locus YBR021W, strain FUR4, stronger effect = lower value 0.907 | locus YBR023C, strain chs3, stronger effect = lower value 0.968 | locus YBR171W, strain sec66, stronger effect = lower value 0.94 | locus YBR229C, strain ROT2, stronger effect = lower value 0.995 | locus YBR231C, strain swc5, stronger effect = lower value 1 | locus YBR279W, strain paf1, stronger effect = lower value 0.971 | locus YCL011C, strain gbp2, stronger effect = lower value 0.968 | locus YCL016C, strain dcc1, stronger effect = lower value 0.997 | locus YCL069W, strain vba3, stronger effect = lower value 0.953 | locus YCR088W, strain abp1, stronger effect = lower value 0.989 | locus YDL005C, strain med2, stronger effect = lower value 0.992 | locus YDL035C, strain GPR1, stronger effect = lower value 0.892 | locus YDL040C, strain nat1, stronger effect = lower value 0.979 | locus YDR001C, strain nth1, stronger effect = lower value 0.962 | locus YDR069C, strain doa4, stronger effect = lower value 0.974 | locus YDR159W, strain sac3, stronger effect = lower value 0.923 | locus YDR195W, strain ref2 0.989 | locus YDR297W, strain sur2, stronger effect = lower value 0.952 | locus YDR334W, strain swr1, stronger effect = lower value 0.968 | locus YDR335W, strain msn5, stronger effect = lower value 0.943 | locus YDR392W, strain spt3, stronger effect = lower value 0.905 | locus YEL003W, strain gim4, stronger effect = lower value 0.949 | locus YEL037C, strain rad23, stronger effect = lower value 0.989 | locus YEL061C, strain CIN8 (second series), stronger effect = lower value 0.973 | locus YER015W, strain faa2, stronger effect = lower value 0.953 | locus YER016W, strain bim1, stronger effect = lower value 0.986 | locus YER110C, stronger effect = lower value 0.982 | locus YER111C, strain swi4, stronger effect = lower value 0.993 | locus YER155C, strain BEM2 (second series), stronger effect = lower value 0.959 | locus YER167W, strain BCK2, stronger effect = lower value 0.904 | locus YFR010W, strain ubp6, stronger effect = lower value 0.982 | locus YGL167C, strain pmr1, stronger effect = lower value 0.978 | locus YGL173C, strain kem1, stronger effect = lower value 0.927 | locus YGL227W, strain vid30, stronger effect = lower value 0.985 | locus YGL240W, strain doc1, stronger effect = lower value 0.945 | locus YGL253W, strain hxk2, stronger effect = lower value 0.971 | locus YHR013C, strain ard1, stronger effect = lower value 1.15 | locus YHR027C, strain rpn1, stronger effect = lower value 0.979 | locus YHR079C, strain IRE1, stronger effect = lower value 0.982 | locus YHR094C, strain hxt1, stronger effect = lower value 0.968 | locus YHR142W, strain chs7, stronger effect = lower value 0.943 | locus YIL066C, strain RNR3, stronger effect = lower value 0.9 | locus YIL073C, strain SPO22, stronger effect = lower value 0.976 | locus YIR030C, strain dcg1, stronger effect = lower value 0.958 | locus YJL092W, strain hpr5, stronger effect = lower value 0.971 | locus YJL095W, strain BCK1 (second series), stronger effect = lower value 0.944 | locus YJL115W, strain asf1, stronger effect = lower value 0.984 | locus YJL129C, strain trk1, stronger effect = lower value 0.9 | locus YJL134W, strain LCB3, stronger effect = lower value 0.998 | locus YJL154C, strain vps35, stronger effect = lower value 0.969 | locus YJL164C, strain tpk1, stronger effect = lower value 0.972 | locus YJL166W, strain qcr8, stronger effect = lower value 0.915 | locus YJL168C, strain set2, stronger effect = lower value 0.979 | locus YJR043C, strain POL32, stronger effect = lower value 0.971 | locus YJR066W, strain TOR1, stronger effect = lower value 0.931
0.497 (active) and 0.978 (inactive): locus YJL095W, strain BCK1, stronger effect = lower value

From PubChem BioAssay AID1159580 (chemical genetic matrix, 2015)
